{"source": "the OligoGym collection", "data": [{"target": "SHOC2", "assay": "pooled miR-30 sensor sort-seq; sequence = guide strand", "conditions": "shRNA", "values": [{"sequence": "TCCAACTCTCTTAACTTCCTAA", "sensor-assay potency score (higher = more potent)": -0.798}, {"sequence": "TATCTAACTATACTACCTCTGT", "sensor-assay potency score (higher = more potent)": -0.264}, {"sequence": "TTTGTTCTCTTCTAGATCCAAC", "sensor-assay potency score (higher = more potent)": -0.823}, {"sequence": "TGAATTTTCACTTAGAGCCAGT", "sensor-assay potency score (higher = more potent)": -0.612}, {"sequence": "TTTGATCGTATTGTCAACTGAA", "sensor-assay potency score (higher = more potent)": 0.487}, {"sequence": "TATGTGTATAGATCTCTTGGAT", "sensor-assay potency score (higher = more potent)": -0.313}, {"sequence": "TTCTCTTCTAGATCCAACTCTC", "sensor-assay potency score (higher = more potent)": -0.213}, {"sequence": "TTGTGAGCTACATCCAGCGTAA", "sensor-assay potency score (higher = more potent)": 0.0478}, {"sequence": "TTGATTGTGAGCTACATCCAGC", "sensor-assay potency score (higher = more potent)": -0.412}, {"sequence": "TTACTTAATACTTTTGCTCTGG", "sensor-assay potency score (higher = more potent)": 0.139}, {"sequence": "TATATCTAACTATACTACCTCT", "sensor-assay potency score (higher = more potent)": -0.42}, {"sequence": "TTGATCGTATTGTCAACTGAAA", "sensor-assay potency score (higher = more potent)": -1.19}]}, {"target": "SHOX2", "assay": "pooled miR-30 sensor sort-seq; sequence = guide strand", "conditions": "shRNA", "values": [{"sequence": "TTTTCTTGTTTTCTACATTTAG", "sensor-assay potency score (higher = more potent)": -1.51}, {"sequence": "TTTATGGAGTTGATTTTCTTGT", "sensor-assay potency score (higher = more potent)": -0.402}, {"sequence": "TTCTATGCAAGAGTCCATCGTT", "sensor-assay potency score (higher = more potent)": 0.114}, {"sequence": "TTTGAAACCAAACCTGCACTCG", "sensor-assay potency score (higher = more potent)": -0.285}, {"sequence": "TTGCGATCTTTCAGCTCCGGGG", "sensor-assay potency score (higher = more potent)": -1.14}, {"sequence": "TCCAGGGTGAAATTGGTCCGAC", "sensor-assay potency score (higher = more potent)": -1.19}, {"sequence": "TTCTTGCTGGTGGTCTTGGCGG", "sensor-assay potency score (higher = more potent)": -1.37}, {"sequence": "TTTCTACATTTAGCTCTTCGAT", "sensor-assay potency score (higher = more potent)": -1.28}, {"sequence": "TATGAGAACACCTTTATGGAGT", "sensor-assay potency score (higher = more potent)": -0.114}, {"sequence": "TTTGCGATCTTTCAGCTCCGGG", "sensor-assay potency score (higher = more potent)": -1.2}, {"sequence": "TTCTACATTTAGCTCTTCGATT", "sensor-assay potency score (higher = more potent)": -0.898}, {"sequence": "TACATTTAGCTCTTCGATTTTG", "sensor-assay potency score (higher = more potent)": -1.22}]}, {"target": "SHROOM4", "assay": "pooled miR-30 sensor sort-seq; sequence = guide strand", "conditions": "shRNA", "values": [{"sequence": "TAGTGGTTGAAGAACAGTCCGT", "sensor-assay potency score (higher = more potent)": -0.287}, {"sequence": "TAGCTTGACAAGTCCAGTGCTG", "sensor-assay potency score (higher = more potent)": -0.0975}, {"sequence": "TTGAAGAGCTTGTCTCTGGGGC", "sensor-assay potency score (higher = more potent)": 0.543}, {"sequence": "TTGAAGAACAGTCCGTGGCTTG", "sensor-assay potency score (higher = more potent)": -0.301}, {"sequence": "TTCATCTTGACAAAGTGCTGGT", "sensor-assay potency score (higher = more potent)": 0.618}, {"sequence": "TTTGCTTGCAAAACATTCTGAG", "sensor-assay potency score (higher = more potent)": 0.464}, {"sequence": "TAGAGCTCCTTGAACACTGCAG", "sensor-assay potency score (higher = more potent)": 0.417}, {"sequence": "TTGCTTGCAAAACATTCTGAGT", "sensor-assay potency score (higher = more potent)": -1.21}, {"sequence": "TTTCATCTTGACAAAGTGCTGG", "sensor-assay potency score (higher = more potent)": 0.237}, {"sequence": "TATCAGTACCAACTTCTCCTGG", "sensor-assay potency score (higher = more potent)": -0.376}, {"sequence": "TTTCTGAACTGAAATACTGGGG", "sensor-assay potency score (higher = more potent)": -0.0667}, {"sequence": "TTATTCGTCCCTCTAAGCCTGT", "sensor-assay potency score (higher = more potent)": -0.267}]}, {"target": "SIAE", "assay": "pooled miR-30 sensor sort-seq; sequence = guide strand", "conditions": "shRNA", "values": [{"sequence": "TTAAATATCTGTAACACAGTCA", "sensor-assay potency score (higher = more potent)": 0.571}, {"sequence": "TATCTTGTTGTCCTTTTTCTGC", "sensor-assay potency score (higher = more potent)": -1.26}, {"sequence": "TAATCCATCAGTAAACTGCATT", "sensor-assay potency score (higher = more potent)": -1.07}]}]}
